Data published in PubChem BioAssay (NCI).
Compounds without any hit were thinned out: in the full panel of roughly 83,000, 20% have a hit.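 Plates (96-well) were seeded with cells, treated with compound at one concentration, and incubated for 48 hours before percent growth was determined.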 A number with no mark means an inactive call. The source made the active and inactive calls. Rule for the calls: active = growth percent below 10; inactive = the rest.

How the values were obtained:
Experiment in all cases: NCI-60 one-dose screen, 48 h (100 = growth as untreated, 0 = no growth, -100 = all killed)
Details in all cases: 10 µM unless noted
[1] = system: RPMI-8226 leukemia
[2] = system: OVCAR-8 ovarian
[3] = system: OVCAR-5 ovarian
[4] = system: OVCAR-4 ovarian
[5] = system: SK-OV-3 ovarian
[6] = system: IGROV1 ovarian
[7] = system: OVCAR-3 ovarian
[8] = system: HS 578T breast
[9] = system: NCI/ADR-RES ovarian

SMILES	growth [1]	growth [2]	growth [3]	growth [4]	growth [5]	growth [6]	growth [7]	growth [8]	growth [9]
CCCCN(CCCC)c1ccc(C(=N)c2ccc(N(CCCC)CCCC)cc2)cc1	-74.3% (active)	-82.1% (active)	-82.4% (active)	-79.3% (active)	-22.6% (active)	-53.5% (active)	-99.2% (active)	-45% (active)	-87.5% (active)
COc1ccc(-c2[nH]nc(N)c2-c2cc(OC)c3c(c2)OCO3)cc1	81.3%	77.2%	70%	89.3%	76.7%	73.9%	64.9%	40.4%	8.74% (active)
O=S(=O)(NCCNc1nccc(-c2c(-c3ccc(F)cc3)nc3sccn23)n1)c1ccc(F)cc1	74.7%	68.2%	102%	81.4%	92.7%	61.8%	90.1%	93.8%	81.2%
CC(O)CN1CCCCC1 (stereo unspecified)	113%	105%	110%	109%	107%	106%	105%	113%	106%
O=C(Nc1cccc(-n2cc(-c3ccncc3)c(-c3ccc(Cl)c(O)c3)n2)c1)Nc1cc(C(F)(F)F)cc(C(F)(F)F)c1	-10.9% (active)	-12.2% (active)	-32.9% (active)	0.865% (active)	-24.3% (active)	4.8% (active)	-67.5% (active)	-26% (active)	4.72% (active)
COc1ccc(/C=C2\CN(Cc3cn(CCNc4ccnc5cc(Cl)ccc45)nn3)C/C(=C\c3ccc(OC)c(OC)c3)C2=O)cc1OC	-1.73% (active)	-3.77% (active)	18.1%	29.8%	4.28% (active)	7.35% (active)	-13.9% (active)	23.4%	103%
Cc1cc(N)n(S(=O)(=O)c2oc(-c3ccccc3)nc2C#N)n1	75.9%	89.4%	109%	106%	91.8%	97.9%	89.9%	116%	100%
CN1CCN(Cc2ccc(NC(=O)c3nc4ccc5[nH]ncc5c4c4c3CCC4)cc2C(F)(F)F)CC1	-37% (active)	-53.8% (active)	3.19% (active)	68.3%	93.8%	-80.9% (active)	-91.3% (active)	85.9%	-40.8% (active)
COc1ccc(-n2c(=O)sc3c(Cl)nc(C)nc32)c(OC)c1	106%	56.9%	92%	101%	83.8%	28.8%	68.8%	93.9%	101%
COc1ccc(-n2c(=S)sc3c(Cl)nc(C)nc32)c(OC)c1	22.6%	0.172% (active)	87%	95.6%	80.1%	-17.3% (active)	-20.7% (active)	72.6%	78.5%
O=C(Nc1cccc(-n2cc(-c3ccncc3)c(-c3ccc(Cl)c(O)c3)n2)c1)Nc1ccc(Cl)c(Cl)c1	7.89% (active)	11.7%	56.4%	29.4%	18.7%	28.7%	-4.74% (active)	36.1%	20.9%
COc1ccc(NC(=O)c2c(Nc3ccc(OC)cc3OC)n[nH]c2N)c(OC)c1	91%	96.4%	96.3%	102%	92%	93.7%	106%	96%	101%
COc1cc(-c2nn(-c3cccc(NC(=O)Nc4ccc(Cl)c(Cl)c4)c3)cc2-c2ccncc2)ccc1Cl	-11.6% (active)	-17.2% (active)	38%	19.8%	11.8%	23.9%	-10% (active)	-6.95% (active)	0.321% (active)
CCCCCCCC[C@@H](O)CC(=O)N[C@@H](CC(N)=O)C(=O)N[C@@H](CCC(N)=O)C(=O)N[C@@H](CC(=O)c1cc(C)cc(O)c1C(=O)c1c(O)cccc1O)CC(C)C	10.9%	47.6%	39.9%	41.1%	63.4%	15.1%	-3.89% (active)	26.9%	93.7%
COc1ccc(C2C=C(c3ccc(OC)c(OC)c3)N=C3SC=C(C)N32)c(Br)c1 (stereo unspecified)	102%	99.2%	92.8%	99.6%	107%	105%	112%	116%	113%
COc1ccncc1S(=O)(=O)NC(=O)Nc1ccc(Cl)c(Cl)c1	46.2%	97.8%	89.6%	95.7%	114%	82.7%	90%	93.9%	89.8%
O=C(Nc1cccc(-n2cc(-c3ccncc3)c(-c3ccc(Cl)c(O)c3)n2)c1)c1ccccc1	60.5%	50.9%	115%	40.7%	80.1%	88%	82.1%	48.4%	62.7%
COc1cc(-c2nn(-c3cccc(NC(=O)Nc4cc(C(F)(F)F)cc(C(F)(F)F)c4)c3)cc2-c2ccncc2)ccc1Cl	-11.7% (active)	-12.7% (active)	16.3%	17.2%	-9.79% (active)	19.9%	-57.9% (active)	-25.8% (active)	1.11% (active)
COc1ccc(C2C=C(c3ccc(N)cc3)N=C3SC=CN32)cc1OC (stereo unspecified)	101%	98.7%	108%	102%	115%	101%	107%	127%	106%
NC(=O)CCCN1C/C(=C\c2ccccc2)C(=O)c2ccccc21	101%	98.4%	101%	98.9%	89.5%	102%	109%	99.6%	109%
O=C(c1ccccc1)c1c(/C=C/c2ccccc2)c2ccccc2[nH]c1=O	94.6%	90.9%	90.4%	97.7%	102%	95.4%	97.6%	88.7%	97.5%
Cc1cc(N/N=C/c2nc(-c3ccccc3)oc2C)c2cc(Br)ccc2n1	11.9%	42.5%	96.3%	1.21% (active)	78.3%	78.6%	109%	85.8%	78.9%
CCN(CC)c1ccc2[nH]c3c(C(N)=O)cc(=O)c(=O)c=3oc2c1	-1.62% (active)	0.295% (active)	15.1%	2.07% (active)	19.9%	-44.4% (active)	-35.9% (active)	2.92% (active)	-0.316% (active)
O=C(Nc1cccc(-n2cc(-c3ccncc3)c(-c3ccc(Cl)c(O)c3)n2)c1)Nc1cccc(C(F)(F)F)c1	1.63% (active)	10.6%	62.4%	41.5%	21.2%	28.6%	0.81% (active)	29.4%	24.9%
O=C(/C=C/c1c[nH]c2ccccc12)c1ccc(O)c(CN2CCN(c3ccc(F)cc3)CC2)c1	91%	95.1%	90.8%	93.9%	101%	106%	103%	108%	103%
Cn1c(=O)c2[nH]c(C3CC=CCC3)nc2n(C)c1=O (stereo unspecified)	101%	106%	94.7%	111%	99.1%	111%	105%	97.7%	112%
Oc1ccccc1/C=N/NC(=S)NC1CC2C=CC1C2 (stereo unspecified)	63.5%	84.3%	109%	78.1%	95.7%	62.2%	67.4%	98.2%	0.723% (active)
CCCN=C1NC(=O)/C(=C/c2nc(-c3ccc(OC)cc3)n3ccccc23)S1	74%	86.7%	104%	87.5%	98.1%	94%	61.9%	-8.63% (active)	83.6%
COc1ccc(C2=Nn3c(nnc3-n3nc(C)cc3C)SC2)cc1	20.9%	17.6%	48.7%	61.1%	-3.05% (active)	32.2%	-47.9% (active)	7.5% (active)	10.7%
